In the supplement of paper PMC3334620:
Whole data set: some 33,000 sequences, median “E-score (-0.5 to 0.5)” near -0.032, cut for the highest 2% near 0.36. The entries come from a sample that favours the highest values as a whole.

These sequences were tested against T1, Sko1 (UniProt Q02100) (assay: PBM E-score (8-mer binding enrichment) (E-score (-0.5 to 0.5)); higher = stronger / more preferred TF binding). Details: protein concentration: 200 nM; construct: GST-full length.
T1 sequence: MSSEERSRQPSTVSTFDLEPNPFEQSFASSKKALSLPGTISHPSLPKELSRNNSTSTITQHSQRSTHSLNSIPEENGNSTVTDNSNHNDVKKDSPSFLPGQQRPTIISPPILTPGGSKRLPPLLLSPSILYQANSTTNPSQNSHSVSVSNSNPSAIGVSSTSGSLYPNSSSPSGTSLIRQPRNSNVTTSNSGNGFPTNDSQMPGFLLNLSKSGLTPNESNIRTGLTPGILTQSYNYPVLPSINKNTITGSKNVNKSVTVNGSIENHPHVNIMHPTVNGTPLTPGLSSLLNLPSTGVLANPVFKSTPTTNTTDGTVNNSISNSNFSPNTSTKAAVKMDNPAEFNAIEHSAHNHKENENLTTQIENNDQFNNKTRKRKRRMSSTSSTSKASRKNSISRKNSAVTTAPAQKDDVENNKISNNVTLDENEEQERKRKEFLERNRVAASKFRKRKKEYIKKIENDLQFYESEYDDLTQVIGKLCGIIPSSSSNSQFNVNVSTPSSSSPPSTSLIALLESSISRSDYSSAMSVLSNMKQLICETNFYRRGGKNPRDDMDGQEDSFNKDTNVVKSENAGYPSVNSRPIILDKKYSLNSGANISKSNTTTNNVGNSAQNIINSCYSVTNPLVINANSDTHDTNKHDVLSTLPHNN
In short: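 Masliner-normalised scans of fluorescent anti-GST signal were the basis for scoring. That signal came from GST-tagged yeast transcription factors applied at about 100-200 nM to double-stranded universal all-10-mer Agilent arrays on fresh or once-stripped slides. Each ungapped eight-base word, pooled with its reverse complement, received an E-score from the Universal PBM Analysis Suite.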

Sequence | PBM E-score
CTAACGTA | 0.374
ATCGTAAC | 0.241
AATTGCGT | 0.448
ACTAAGTA | 0.0919
CCGTAGCA | -0.064
ATTACGGA | 0.287
ATGACGAC | 0.466
CTCGTAAC | 0.253
CGAGCCTC | -0.324
CGCACTGA | 0.0222
ACGATGAC | 0.336
CGTATACA | 0.372
AGCGACAG | -0.155
CCGTCAGA | -0.0558
CCGTATAC | 0.0259
ACTAGACT | -0.176
CCTGCGAA | -0.0899
GCTCGACA | -0.181
CGTCACAC | 0.437
TGATAGAA | 0.0834
CACGTGGA | 0.315
ACGTTCTG | 0.256

Sequence | PBM E-score
ACAAACCA | -0.0895
AGATTTGA | 0.144
TCCTAACA | 0.0335
CCTACGAA | 0.0841
TTGTGAAA | 0.119
CGACGTCG | 0.209
CCTGGCTC | -0.137
ATCACTGG | 0.0306
GCCGAGAC | -0.218
GGGATAGA | -0.0751
GCGTACTA | 0.232
CAAACCTG | -0.0692
AAAACGCC | 0.0157
GAACGACC | -0.306
GGTGATGA | 0.18
ACGTGAAG | 0.326
GTGAGCCA | -0.0673
AACTGACG | 0.363
ACGTAACG | 0.469
AGAGCACC | -0.328
CCTGGCGC | -0.133
ACGGTTCA | -0.126

Sequence | PBM E-score
ATACATCG | 0.196
ACTCTTCC | -0.0697
AAACAGTA | 0.14
ACGTAGAT | 0.452
AAGAAAAG | -0.011
CGTAACGC | 0.34
CTTACTTA | 0.0934
AATCACGA | 0.0581
TCGTGACA | 0.129
GCAGTAGA | -0.0999
ACGCGTAT | 0.389
GGTCTGGA | -0.25
CTCAGGAG | -0.159
TGGTGCAA | -0.0842
GACGTTTA | 0.386
AACAGGTT | -0.0299
GGCTTCCA | -0.218
AACACGTA | 0.459
CAATGCCG | -0.128
CCGTCGAC | -0.145
AACGTATA | 0.406
ACGTCGAA | 0.292

Sequence | PBM E-score
ACGTGACG | 0.462
ACGTAGCT | 0.444
AGTGAGGC | 0.0161
CATGACGA | 0.463
ACCGCTTA | -0.00218
GTCTCCTA | 0.0919
ATGTGTGC | -0.0761
AATACGTA | 0.482
CACATCAC | 0.154
ATGTGTGG | -0.144
CTCTGCAA | -0.0293
AATGACGC | 0.478
CCTATGAC | 0.308
ACGTCTTA | 0.408
AAGCGGAA | -0.0292
ACCGCCTC | -0.312
CATACGGC | -0.0208
GATAGTCC | -0.141
GTCATAGA | 0.406
TCAACCGA | 0.204
TACGTATA | 0.483
